About 83,000 compounds went through this panel and 20% of them were active in at least one assay; those are over-represented in the sample as a whole.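 In brief: 96-well plates, 48 h treatment, single concentration, percent growth endpoint.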 A number with no mark means an inactive call. The source made the active and inactive calls. Rule for the calls: active = growth percent below 10; inactive = the rest.
Tests used:
Experiment in all cases: NCI-60 one-dose screen, 48 h (100 = growth as untreated, 0 = no growth, -100 = all killed)
Details in all cases: 10 µM unless noted
T-47D breast = tested on: T-47D breast
BT-549 breast = tested on: BT-549 breast
MDA-MB-435 melanoma = tested on: MDA-MB-435 melanoma
SW-620 colon = tested on: SW-620 colon
MCF7 breast = tested on: MCF7 breast
HCT-116 colon = tested on: HCT-116 colon
HCC-2998 colon = tested on: HCC-2998 colon
KM12 colon = tested on: KM12 colon

## CC(=O)C(CO)C(=O)Nc1ccccc1 (centres undefined)
T-47D breast
  growth: 94.5%
BT-549 breast
  growth: 106%
MDA-MB-435 melanoma
  growth: 106%
SW-620 colon
  growth: 109%
MCF7 breast
  growth: 91.5%
HCT-116 colon
  growth: 106%
HCC-2998 colon
  growth: 99.3%
KM12 colon
  growth: 104%

## CCCCCSc1ccc2nc(NC(=O)OCCC)sc2c1
T-47D breast
  growth: 38.1%
BT-549 breast
  growth: 34.2%
MDA-MB-435 melanoma
  growth: -40.5% (active)
SW-620 colon
  growth: 22.9%
MCF7 breast
  growth: 14.3%
HCT-116 colon
  growth: 25.3%
HCC-2998 colon
  growth: 74%
KM12 colon
  growth: 24.9%

## COc1cccc(Cn2cc3c(c2)-c2oncc2CC3)c1
T-47D breast
  growth: 65.2%
BT-549 breast
  growth: 66%
MDA-MB-435 melanoma
  growth: -47% (active)
SW-620 colon
  growth: 26.4%
MCF7 breast
  growth: 18.4%
HCT-116 colon
  growth: 8.74% (active)
HCC-2998 colon
  growth: -32.4% (active)
KM12 colon
  growth: 5.03% (active)

## COC(=O)[C@H](Cc1cn(C)cn1)NC(=O)[C@H](CC(=O)OCc1ccccc1)NC(=O)Nc1cc(C(F)(F)F)cc(C(F)(F)F)c1
T-47D breast
  growth: -62.1% [100 µM] (active)
BT-549 breast
  growth: -96.6% [100 µM] (active)
MDA-MB-435 melanoma
  growth: -91.9% [100 µM] (active)
SW-620 colon
  growth: -59.2% [100 µM] (active)
MCF7 breast
  growth: -60.5% [100 µM] (active)
HCT-116 colon
  growth: -97.9% [100 µM] (active)
HCC-2998 colon
  growth: -91.5% [100 µM] (active)
KM12 colon
  growth: -89.8% [100 µM] (active)

## CCCCN(CCCC)c1ccc(C(=O)O)cc1
T-47D breast
  growth: 94.7%
BT-549 breast
  growth: 97%
MDA-MB-435 melanoma
  growth: 102%
SW-620 colon
  growth: 107%
MCF7 breast
  growth: 98.6%
HCT-116 colon
  growth: 97.3%
HCC-2998 colon
  growth: 100%
KM12 colon
  growth: 103%

## C=CCSc1nnc(COc2ccc3c(C)c(Cc4ccccc4)c(=O)oc3c2C)o1
T-47D breast
  growth: 96%
BT-549 breast
  growth: 100%
MDA-MB-435 melanoma
  growth: 103%
SW-620 colon
  growth: 99.2%
MCF7 breast
  growth: 95.7%
HCT-116 colon
  growth: 95.6%
HCC-2998 colon
  growth: 104%
KM12 colon
  growth: 101%

## O=C(Oc1ccccc1)c1ccccc1Cl
T-47D breast
  growth: 100%
BT-549 breast
  growth: 96.8%
MDA-MB-435 melanoma
  growth: 103%
SW-620 colon
  growth: 104%
MCF7 breast
  growth: 102%
HCT-116 colon
  growth: 102%
HCC-2998 colon
  growth: 108%
KM12 colon
  growth: 98.9%

## CCC(CCCN1C(=O)c2ccccc2C1=O)Nc1cc(OC)cc2cccnc12 (centres undefined)
T-47D breast
  growth: 66.3%
BT-549 breast
  growth: 92.9%
MDA-MB-435 melanoma
  growth: 105%
SW-620 colon
  growth: 95%
MCF7 breast
  growth: 20.8%
HCT-116 colon
  growth: 105%
HCC-2998 colon
  growth: 147%
KM12 colon
  growth: 110%

## COc1cc(N)c2nccc(C)c2c1OC
T-47D breast
  growth: 108%
BT-549 breast
  growth: 83.3%
MDA-MB-435 melanoma
  growth: 110%
SW-620 colon
  growth: 94.1%
MCF7 breast
  growth: 113%
HCT-116 colon
  growth: 102%
HCC-2998 colon
  growth: 149%
KM12 colon
  growth: 101%

## CC([C@H]1CCC2C3CCC4C[C@@H](N)CC[C@]4(C)C3CC[C@@]21C)N(C)C (some centres undefined)
T-47D breast
  growth: 55.9%
BT-549 breast
  growth: 80.1%
MDA-MB-435 melanoma
  growth: 0% (active)
SW-620 colon
  growth: 40.2%
MCF7 breast
  growth: 48.7%
HCT-116 colon
  growth: 27.9%
HCC-2998 colon
  growth: 80.1%
KM12 colon
  growth: 51.3%

## N=C(N)c1ccc(-c2ccc(-c3ccc(F)cc3)s2)cc1
T-47D breast
  growth: -57.5% (active)
BT-549 breast
  growth: -19.9% (active)
MDA-MB-435 melanoma
  growth: -99.2% (active)
SW-620 colon
  growth: -87.9% (active)
MCF7 breast
  growth: -83.5% (active)
HCT-116 colon
  growth: -83.3% (active)
HCC-2998 colon
  growth: -77.5% (active)
KM12 colon
  growth: -87.3% (active)

## CC1(C)NC(=S)NC1=O
T-47D breast
  growth: 91.6%
BT-549 breast
  growth: 103%
MDA-MB-435 melanoma
  growth: 110%
SW-620 colon
  growth: 96.9%
MCF7 breast
  growth: 99.2%
HCT-116 colon
  growth: 102%
HCC-2998 colon
  growth: 112%
KM12 colon
  growth: 108%

## CCCCCCCCC(=O)Nc1ccc(O)cc1
T-47D breast
  growth: 88.7%
BT-549 breast
  growth: 80.5%
MDA-MB-435 melanoma
  growth: 98.3%
SW-620 colon
  growth: 103%
MCF7 breast
  growth: 97.9%
HCT-116 colon
  growth: 101%
HCC-2998 colon
  growth: 83.7%
KM12 colon
  growth: 90.9%

## CCCC(=O)NNc1[nH]c(-c2ccc(OC)cc2)cc1C(=O)OCC
T-47D breast
  growth: 63.9%
BT-549 breast
  growth: 99.4%
MDA-MB-435 melanoma
  growth: 95.2%
SW-620 colon
  growth: 95.5%
MCF7 breast
  growth: 104%
HCT-116 colon
  growth: 109%
HCC-2998 colon
  growth: 75.2%
KM12 colon
  growth: 98.9%

## O=C(/C=C/c1c[nH]c2ccccc12)c1cc2ccccc2o1
T-47D breast
  growth: 82.8%
BT-549 breast
  growth: 79.6%
MDA-MB-435 melanoma
  growth: 92.1%
SW-620 colon
  growth: 95.2%
MCF7 breast
  growth: 65.9%
HCT-116 colon
  growth: 62%
HCC-2998 colon
  growth: 105%
KM12 colon
  growth: 75.7%

## CC(=O)OCC(=O)[C@@]1(O)[C@H](C)C[C@H]2[C@@H]3C=C(C)C4=Cc5c(cnn5-c5ccc(F)cc5)C[C@]4(C)[C@H]3[C@@H](O)C[C@@]21C
T-47D breast
  growth: 42.9%
BT-549 breast
  growth: 54.8%
MDA-MB-435 melanoma
  growth: 23.3%
SW-620 colon
  growth: -70.3% (active)
MCF7 breast
  growth: 18.9%
HCT-116 colon
  growth: 15.7%
HCC-2998 colon
  growth: -35.3% (active)
KM12 colon
  growth: -46.7% (active)

## CC#Cc1nc(Nc2cc(C)[nH]n2)c2ccccc2n1
T-47D breast
  growth: 2.69% [100 µM] (active)
BT-549 breast
  growth: -61.9% [100 µM] (active)
MDA-MB-435 melanoma
  growth: -44.4% [100 µM] (active)
SW-620 colon
  growth: -1.25% [100 µM] (active)
MCF7 breast
  growth: 6.03% [100 µM] (active)
HCT-116 colon
  growth: -15.7% [100 µM] (active)
HCC-2998 colon
  growth: -86.3% [100 µM] (active)
KM12 colon
  growth: -74.6% [100 µM] (active)

## OCC(O)C(O)CC1SCCS1 (centres undefined)
T-47D breast
  growth: 97.1%
BT-549 breast
  growth: 102%
MDA-MB-435 melanoma
  growth: 105%
SW-620 colon
  growth: 99.7%
MCF7 breast
  growth: 103%
HCT-116 colon
  growth: 104%
HCC-2998 colon
  growth: 108%
KM12 colon
  growth: 103%

## O=C(/C=C1\C(=O)N(Cc2ccc([N+](=O)[O-])cc2)c2ccccc21)c1ccc(OCCN2CCCC2)cc1
T-47D breast
  growth: 56.3%
BT-549 breast
  growth: 81.5%
MDA-MB-435 melanoma
  growth: 48.2%
SW-620 colon
  growth: 18.7%
MCF7 breast
  growth: 22.3%
HCT-116 colon
  growth: 12.2%
HCC-2998 colon
  growth: 101%
KM12 colon
  growth: 90.1%

## CCOC(=O)NC1=NCC(C)(C)S1
T-47D breast
  growth: 93.8%
BT-549 breast
  growth: 106%
MDA-MB-435 melanoma
  growth: 100%
SW-620 colon
  growth: 103%
MCF7 breast
  growth: 100%
HCT-116 colon
  growth: 105%
HCC-2998 colon
  growth: 98.3%
KM12 colon
  growth: 101%

## COc1ccc(/C=N/c2cc(C(C)(C)C)nn2-c2ccccc2)cc1
T-47D breast
  growth: 85.8%
BT-549 breast
  growth: 128%
MDA-MB-435 melanoma
  growth: 95.5%
SW-620 colon
  growth: 101%
MCF7 breast
  growth: 88.8%
HCT-116 colon
  growth: 92.8%
HCC-2998 colon
  growth: 132%
KM12 colon
  growth: 104%

## C[C@]12CC[C@H]3[C@@H](CC[C@H]4C[C@@H](O)CC[C@@]43C)[C@@H]1CC(=O)C2
T-47D breast
  growth: 106%
BT-549 breast
  growth: 103%
MDA-MB-435 melanoma
  growth: 116%
SW-620 colon
  growth: 103%
MCF7 breast
  growth: 124%
HCT-116 colon
  growth: 99.3%
HCC-2998 colon
  growth: 101%
KM12 colon
  growth: 108%

## COC1(OC)N=C(N)C2(C#N)C3(C(=O)Nc4ccccc43)C12C#N (centres undefined)
T-47D breast
  growth: 95.8%
BT-549 breast
  growth: 62.5%
MDA-MB-435 melanoma
  growth: 91.7%
SW-620 colon
  growth: 94.9%
MCF7 breast
  growth: 86.7%
HCT-116 colon
  growth: 81.6%
HCC-2998 colon
  growth: 103%
KM12 colon
  growth: 101%

Source: PubChem BioAssay (NCI)
